An excerpt weighted towards active compounds, which were near 6% of everything screened.
D1 ag: Allosteric Agonists of the Human D1 Dopamine Receptor: qHTS. HEK293 T-REx D1 cells, calcium flux, agonist mode. activation, % at 2 µM. 360,000 compounds, 1% hits. AID 504660, 2011; in the data active = activation above about 30%
Target sequence (P21728 whole entry, looked up): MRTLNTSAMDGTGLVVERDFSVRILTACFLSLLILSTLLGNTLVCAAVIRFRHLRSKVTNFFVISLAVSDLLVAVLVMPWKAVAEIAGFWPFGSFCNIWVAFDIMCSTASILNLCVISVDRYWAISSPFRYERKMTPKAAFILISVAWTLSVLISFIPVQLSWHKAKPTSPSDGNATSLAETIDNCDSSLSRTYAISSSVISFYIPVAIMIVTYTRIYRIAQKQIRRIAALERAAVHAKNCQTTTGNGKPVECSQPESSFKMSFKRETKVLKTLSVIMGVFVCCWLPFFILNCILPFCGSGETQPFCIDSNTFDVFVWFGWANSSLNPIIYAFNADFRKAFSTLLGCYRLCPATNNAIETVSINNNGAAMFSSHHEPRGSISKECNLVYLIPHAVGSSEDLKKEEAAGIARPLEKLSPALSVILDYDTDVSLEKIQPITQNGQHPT
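Tetracycline-induced HEK293 TREx D1 cells, force-coupled to calcium signalling, were dye-loaded with a no-wash calcium kit. Compound was pin-added after a 10 s baseline. Fluorescence was read kinetically at 1 cycle/s for 180 s, with calcium rises flagged as agonism.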
D1 antagonist: Antagonist of Human D 1 Dopamine Receptor: qHTS; D(1A) dopamine receptor (Homo sapiens), P21728; HEK293 TREx D1 cells, calcium flux, dopamine EC80; active compounds read low; activity change, negative = inhibition, % at 10 µM; 360,000 compounds, 3.2% hits; AID 504652, 2011; in the data active = activity change below about -30%
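Kinetic fluorescence of a calcium dye serves as the read-out. D1-expressing Hek293 Trex cells, induced overnight at 30 C, are exposed to compound for 180 s before an EC80 dopamine addition, then read 180 s further.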
D1 PAM: Potentiators of Human D1 Dopamine Receptor: qHTS; D(1A) dopamine receptor (Homo sapiens), P21728; potentiation, % at 10 µM; HEK293 TREx D1 cells, calcium flux, dopamine EC20 potentiation; 360,000 compounds, 0.036% hits; in the data active = potentiation above about 30%
DRD3 antagonist: qHTS of D3 Dopamine Receptor Antagonist: qHTS; 360,000 compounds, 2.5% hits; max response, negative = inhibition, %; D3R cells, DiscoveRx beta-arrestin luminescence, antagonist mode; active compounds read low; D(3) dopamine receptor (Homo sapiens), P35462; in the data active = max response below about -50%; inconclusive = no clear call, values can overlap the other calls
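Cells plated overnight at 1500 cells/well, then exposed to library compounds with dopamine controls for 90 minutes at 37 degrees C. DiscoveRx reagent added for 30–60 minutes at room temperature; luminescence read, quantitative HTS format.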
DRD3 agonist: qHTS of D3 Dopamine Receptor Agonist: qHTS | D(3) dopamine receptor (Homo sapiens), P35462 | D3R DiscoveRx beta-arrestin cells, luminescence, 90 min | max activation, % | 410,000 compounds, 0.58% hits; in the data active = max activation above about 30%
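Cells at 1500/well, incubated overnight, then treated with pinned compounds (dopamine as control) for 90 min at 37 degrees C. DiscoveRx reagent added for 30 - 60 minutes at room temperature; luminescence read.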
A number is an active result; i = inactive; ? = inconclusive; nt = not tested or not shown.

SMILES | D1 ag | D1 antagonist | D1 PAM | DRD3 antagonist | DRD3 agonist
Cc1cc(C)nc(SCc2csc(N)n2)n1 | i | i | i | -50.9 | i
O=C(CN1CCCC1)Nc1ccccc1Cl | i | i | i | ? | i
Clc1ccc(CCNC(c2cccc(Cl)c2)c2nnc(-c3ccccc3)o2)cc1 (centres undefined) | i | i | i | nt | i
Cc1ccc2c(c1)[nH]c1c(=O)n(CCC3=CCCCC3)cnc12 | i | -31.7 | i | nt | nt
O=C(OCCn1c(=S)sc2ccccc21)c1ccccc1 | nt | nt | nt | i | i
O=C(NCC1CCCO1)c1c(O)c2cccc3c2n(c1=O)CCC3 (centres undefined) | i | -53 | i | i | i
Cc1cccc(CNS(=O)(=O)c2ccc(-c3coc(C)n3)cc2)c1 | i | i | i | nt | i
Cc1oc(-c2ccccc2Cl)nc1CSc1nncn2c1cc1occc12 | i | i | i | nt | i
CCCn1c(SCC(=O)Nc2nnc(CC)s2)nc2c1c(=O)n(C)c(=O)n2C | i | i | i | nt | nt
CCCCCCCC(=O)N1c2ccccc2NC(=O)C1CC(=O)Nc1ccc(C(=O)O)cc1 (centres undefined) | i | i | i | i | i
Cc1ccc(NC(=O)Cn2c(=O)n(-c3ccc(C)cc3)c(=O)c3ccc(C(=O)NCc4ccccc4Cl)cc32)cc1 | i | i | i | nt | i
CC(=O)/C=C/n1c(=S)oc2ccccc21 | i | i | i | -85 | i
COc1ccc(-n2nc3c(N4CCC(C(=O)NCc5cccc(C)c5)CC4)nnc(C)c3c2C)cc1 | i | i | i | -59 | i
COc1ccc(C)cc1NC(=O)Cn1c(=O)ccc2cc(S(=O)(=O)N3CCC(C)CC3)ccc21 | i | i | i | nt | i
CCOc1cc(/C=C2\SC(=S)N(Nc3ccccc3)C2=O)ccc1O | 39.7 | -47.2 | i | ? | i
O=C(NCc1ccccc1)c1ccc2c(=O)n(CCCN3CCCC3=O)c(=S)[nH]c2c1 | i | i | i | -52 | i
CC(CN1CCN(CCOCCO)CC1)CN1c2ccccc2Sc2ccc(Cl)cc21 (centres undefined) | nt | nt | nt | -117 | i
COc1ccc(-c2onc(C)c2C)cc1S(=O)(=O)N(C)Cc1ccccc1 | i | i | i | nt | i
CC1=C[C@H](O)CC(C)(C)[C@H]1/C=C/C(C)=C/C=C/C(C)=C/C=C/C=C(C)/C=C/C=C(C)/C=C/C1=C(C)C[C@@H](O)CC1(C)C | nt | nt | nt | nt | i
CCC(CC)NCc1ccc2c(c1)c1ccccc1n2CC | 60 | i | i | i | i
N#Cc1c(N)nc2c3c(sc(=N)c2c1N)NC(=O)CC3c1c(F)cccc1Cl (centres undefined) | i | i | i | i | i
Cc1nc(NC2=NCN(CCc3ccccc3)CN2)nc2ccccc12 | i | i | i | nt | nt
COc1ccc(NC(=O)Nc2cccc([N+](=O)[O-])c2)cc1Cl | i | -57 | i | i | i
c1ccc2c(c1)OCC(CNCC1COc3ccccc3O1)O2 (centres undefined) | i | i | i | -81 | i
COC(=O)C1CCN(C(=O)Cc2ccc(C)cc2)CC1 | i | i | i | i | i
SMILES | D1 ag | D1 antagonist | D1 PAM | DRD3 antagonist | DRD3 agonist
CCOC(=O)C1=C(CSc2nc(C)ccc2C#N)OC(N)=C(C#N)C1c1cccc(OC)c1OC (centres undefined) | i | -70.1 | i | i | i
CCOc1ccc(N2CC(NC(=O)c3ccc(S(=O)(=O)N4CCCCC4)cc3)CC2=O)cc1 (centres undefined) | i | nt | i | nt | i
CCOC(=O)c1c(C)[nH]c(C)c1S(=O)(=O)N1CCCC(C(=O)Nc2ccc(F)cc2F)C1 (centres undefined) | i | i | i | nt | i
COc1ccc(-n2ccn(CC(=O)NCCc3ccccc3)c(=O)c2=O)cc1OC | i | i | i | nt | i
C[C@H](CO)N1C[C@H](C)[C@@H](CN(C)S(=O)(=O)c2ccccc2)Oc2ccc(NC(=O)Nc3ccc(C(F)(F)F)cc3)cc2C1=O | nt | nt | nt | i | i
Cc1cc(C)c(NC(=O)Cn2c(=O)oc3cc(S(=O)(=O)N4CCCCCC4)ccc32)c(C)c1 | i | i | i | nt | i
CCc1c(C)nc2cc(-c3ccc(OC)c(OC)c3)nn2c1NCC1CC1 | i | i | i | i | 38
Cc1ccc(NC(=O)Nc2ccc3snnc3c2)cc1C | i | i | i | nt | i
CC1(C)O[C@H]2[C@@H](O1)[C@@H](C(=O)Nc1cc(F)ccc1F)O[C@@H]1OC(C)(C)O[C@@H]12 | i | i | i | nt | i
COC(=O)c1ccc(C23CC4(C2)[C@H](CN(Cc2ccc(C(F)(F)F)cc2)[C@@H]4c2ccccc2)C3c2ccc(C(F)(F)F)cc2)cc1 (some centres undefined) | i | i | i | nt | nt
CCCOc1ccc(-c2cccc(NS(=O)(=O)c3cc(OC)ccc3OC)c2)nn1 | i | i | i | nt | i
O=C(c1cc(-c2ccccn2)nc2c(Cl)cccc12)N1CCN(C(=O)C2CCCO2)CC1 (centres undefined) | i | i | i | -50.7 | i
Cn1c(=O)n(C)c2cc(NS(=O)(=O)c3ccc(C(C)(C)C)cc3)c(NCc3ccccc3)cc21 | i | i | i | nt | i
Fc1ccc(CNc2nc3c(-c4ccc(F)cc4)nnn3c3ccccc23)cc1 | i | i | i | nt | i
CCOC(=O)CCCCCC(=O)Nc1ccc2c(c1)C(=O)N([C@H](C)CO)C[C@@H](C)[C@H](CN(C)S(=O)(=O)c1cn(C)cn1)O2 | nt | nt | nt | i | 46.9
Cc1ccc(-c2nc3ncccc3o2)cc1NC(=O)c1ccc(-c2cccc(Cl)c2C)o1 | i | i | i | nt | i
COc1ccc([C@H]2CC(=O)C=C(c3ccc(F)cc3OCc3ccccc3)C2)cc1OC | i | i | i | i | 73.4
Cc1[nH]c(C)c(S(=O)(=O)NCc2ccc(Cl)cc2)c1C(=O)N1CCCC1 | i | i | 32.8 | i | i
COc1ccc(CC(C)N2CCN(Cc3ccccc3)CC2)c(OC)c1 (centres undefined) | i | i | i | -84 | i
Cc1ccc(CN2CCCn3nc(C(=O)NCCc4ccc(Cl)cc4)cc3C2=O)cc1 | i | i | i | nt | i
COc1ccc(CN(C)CC(O)COc2ccc(-c3ccccc3)cc2)cc1OC (centres undefined) | 43 | i | i | ? | i
COc1ccc(-c2coc3c2c(C)cc2oc(=O)c(CC(=O)O)c(C)c23)cc1 | i | i | i | nt | i
O=C(NC1CC2CCC(C1)N2Cc1ccccc1)c1ccccc1Cl (centres undefined) | i | i | i | -89 | i
CC(=O)O[C@]1(C(C)=O)CC[C@H]2[C@@H]3C=C(Cl)C4=CC(=O)CC[C@]4(C)[C@H]3CC[C@@]21C | i | i | i | i | i
COC(=O)c1ccc2c(c1)C(=O)/C(=C/c1ccc(O)cc1)O2 | 88 | i | i | i | i
CCc1ccc(NCc2cc3cc4c(cc3n(CC(=O)Nc3cccc(OC)c3)c2=O)OCO4)cc1 | 56.3 | i | i | nt | i
COCCNc1nc(Oc2ccc(C(N)=O)cc2)c2sccc2n1 | nt | nt | nt | i | 43
